Where “and” joins values, the source holds several entries; their conditions need not be identical. Equal values may be shown once. Hit rate of the full screen: of about 1,500 compounds, about 140 (9.3%) were called active. The rule behind the calls is not given here. Only a selection was taken, and actives are over-represented in it overall.

The assay can be described thus: AlphaScreen signal interference with preloaded methylated product, dose response, artefact control for NSD2 inhibitor project, biochemical, cherry-picked samples (AID 1053174).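 Note: actives lower the AlphaScreen signal from the preloaded product and count as artifacts.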
As to `CN(C=[N+](C)C)c1cccc2c1C(=O)c1ccccc1C2=O`, the AbsAC35 is 15.2 µM (active).

Turning to `CSc1ccc(/C=N/Nc2cccc(C(=O)O)c2)cc1`, the AbsAC35 is 12 µM (active).

As for `O=C(CN1CCN(S(=O)(=O)c2ccc(Cl)cc2)CC1)c1ccc(O)c(O)c1`, the AbsAC35 was 14.7 µM (active).

For the compound `CCN1/C(=C/c2ccc3cc(C)ccc3[n+]2CC)Sc2cc(C)c(C)cc21`, the AbsAC35 is 19.3 µM (active) and 11.4 µM (active).

On to `O=C(Oc1ccccc1)c1cc(O)c(O)c(O)c1`, for which the AbsAC35 was 17.2 µM (active).

In the case of `O=[N+]([O-])c1ccc(N2CCCC2)cc1N1CCCC1`, the AbsAC35 is 18.9 µM (active).

For the compound `CCn1nc([N+](=O)[O-])c(C(C#N)c2nc3cc(C(F)(F)F)ccc3s2)c(Cl)c1=O` (stereo not given), the AbsAC35 is 22.2 µM (active).

For the compound `Nc1ccc(Nc2ccccc2)c(S(=O)(=O)O)c1`, the AbsAC35 is 31.6 µM (active).

In the case of `CN(C)C=O.O=C(O)c1ccccc1NS(=O)(=O)c1ccc(N/N=C/c2ccc(O)c(O)c2)c([N+](=O)[O-])c1`, the AbsAC35 is 10.8 µM (active).

`N#C/C(=C/c1ccc(O)c(O)c1)c1nc2ccccc2[nH]1`: the AbsAC35 was 15 µM (active).

On to `CCN(c1ccccc1)S(=O)(=O)c1cc(C(=O)O)ccc1C`, for which the AbsAC35 is 17.7 µM (active).

With `CCN(CC)c1ccc(/C=C/c2ccc3ccc(OC)cc3[n+]2CC)cc1`, the AbsAC35 was 11.4 µM (active).

For `Cc1cc2c(=Cc3ccc(N(C)C)cc3)c3ccccc3n2[n+]1C`, the AbsAC35 was 14.4 µM (active).

As to `COc1ccc(S(=O)(=O)N2CCN(CC(=O)c3ccc(O)c(O)c3)CC2)cc1`, the AbsAC35 is 12.5 µM (active).

`O=C1/C(=C\c2cccc(O)c2O)SC(=S)N1Cc1ccccc1`: the AbsAC35 was 14.9 µM (active).

With `O=C(/C=C/c1ccc(O)c(O)c1)c1ccccc1O`, the AbsAC35 is 20.7 µM (active).

In the case of `CN(C)c1ccc(CNCCC(Cc2ccccc2)c2ccco2)cc1` (stereo not given), the AbsAC35 was 16.6 µM (active).

Take `NCCc1c(-c2ccccc2)n(-c2ccccc2)c2ccccc12`: the AbsAC35 was 18.5 µM (active).

As for `O=C(O)c1ccccc1N=N/C(=N/Nc1cc(S(=O)(=O)O)ccc1O)c1ccccc1`, the AbsAC35 is 13.7 µM (active).

Consider `COCC/N=c1\scc(-c2ccco2)n1/N=C/c1ccc(O)c(O)c1O`, for which the AbsAC35 is 11.7 µM (active).

With `Cc1ccc2[nH]c(/C(C#N)=C/c3ccc(O)c(O)c3)nc2c1`, the AbsAC35 was 22.9 µM (active).

As for `CC(C)c1ccc(S(=O)(=O)/N=C2\C=C(NS(=O)(=O)c3ccccc3)C(=O)c3ccccc32)cc1`, the AbsAC35 is 11.3 µM (active).

For the compound `CC1=C/C(=C\c2ccc(Br)o2)C(=O)O1`, the AbsAC35 is 25.7 µM (active).

Take `CC1=NN(c2ccccc2)C(=O)C1/C=C1\NC(=S)NC1=O` (stereo not given): the AbsAC35 was 28.8 µM (active).

Consider `CC(C)c1ccc(S(=O)(=O)N2CCN(CC(=O)c3ccc(O)c(O)c3)CC2)cc1`, for which the AbsAC35 was 14.6 µM (active).

In the case of `CC1CCCC(C)N1/N=C/c1ccc(O)c(O)c1` (stereo not given), the AbsAC35 was 10.9 µM (active).

For the compound `COc1ccccc1-c1nnc2n1N=C(c1ccc(O)c(O)c1)CS2`, the AbsAC35 is 18.5 µM (active).

In the case of `Cc1cccc(C)c1N=Nc1c(C)cc(O)cc1C`, the AbsAC35 is 20.6 µM (active).

On to `O=C1N=C(Nc2ccccc2Cl)S/C1=C\c1cccc([N+](=O)[O-])c1O`, for which the AbsAC35 was 17.4 µM (active).

As for `O=S(=O)(O)c1cc(O)c(N=Nc2ccc(O)cc2O)c2ccccc12`, the AbsAC35 is 12.8 µM (active).

For `CCCn1nc([N+](=O)[O-])c(C(C#N)c2nc3ccccc3s2)c(Cl)c1=O` (stereo not given), the AbsAC35 is 13.4 µM (active).

Turning to `N#C/C(=C/c1ccc(O)c(O)c1)C(=O)NCc1ccc(Cl)cc1`, the AbsAC35 was 14.6 µM (active).

For `CCc1ccc(S(=O)(=O)/N=C2\C=C(NS(=O)(=O)c3ccccc3)C(=O)c3ccccc32)cc1`, the AbsAC35 is 15.7 µM (active).

Turning to `N=C1/C(=C/c2ccc(O)c(O)c2)C(=O)N=C2SC(CC(=O)N3CCCC3)=NN12`, the AbsAC35 was 10.6 µM (active).

With `CCS(=O)(=O)C1=NN2C(=N)/C(=C\c3ccc(SCc4ccco4)o3)C(=O)N=C2S1`, the AbsAC35 was 18.7 µM (active).

`O=S(=O)(O)c1cc(Cl)cc(N=Nc2ccc(O)cc2O)c1O`: the AbsAC35 was 14.5 µM (active).

Consider `O=[N+]([O-])c1ccccc1/C=C\C=N\N1CCN(c2ccccc2)CC1`, for which the AbsAC35 is 17.5 µM (active).

Consider `O=C(COC(=O)c1ccccc1)Nc1ncc([N+](=O)[O-])s1`, for which the AbsAC35 is 21.8 µM (active).

Consider `Cc1cc(C=O)c(C)n1-c1ccc(N2CCCCC2)c([N+](=O)[O-])c1`, for which the AbsAC35 was 17.3 µM (active).

As for `COc1cccc2c(SCC(=O)N/N=C/c3ccc(O)c(O)c3)cc(C)nc12`, the AbsAC35 is 12.7 µM (active).

As to `Cc1ccc(-n2[nH]c(C)c(/C=N/Nc3ccc([N+](=O)[O-])cc3[N+](=O)[O-])c2=O)cc1C`, the AbsAC35 is 13.4 µM (active).

As for `CC(=O)c1ccc2c(c1)C1C=CCC1C(C(=O)O)N2` (stereo not given), the AbsAC35 was 13.9 µM (active).

In the case of `O=C(O)CCCNc1cc(N2CCN(C(=O)c3ccco3)CC2)c2noc3c2c1C(=O)c1ccccc1-3`, the AbsAC35 was 11.2 µM (active).

Consider `Cc1[nH]c(O)nc1C(=O)CCCCC(=O)OCC(=O)Nc1ccccn1`, for which the AbsAC35 was 11.4 µM (active).

As for `Cc1ccccc1NC1=C/C(=N\S(=O)(=O)c2ccc(C(=O)O)cc2)c2ccccc2C1=O`, the AbsAC35 was 11.8 µM (active).

For the compound `CC(C)(C)c1ccc(S(=O)(=O)/N=C2\C=C(NS(=O)(=O)c3ccccc3)C(=O)c3ccccc32)cc1`, the AbsAC35 is 13 µM (active).

In the case of `Cc1ccc(NC(=O)CCCCCC2NC(=O)NC2C)cc1` (stereo not given), the AbsAC35 is 13.9 µM (active).

For the compound `CCN(CC)c1ccc2c(-c3ccc(S(=O)(=O)O)cc3S(=O)(=O)[O-])c3ccc(=[N+](CC)CC)cc-3oc2c1`, the AbsAC35 is 14.9 µM (active).

For the compound `Cc1ccc(C)c(S(=O)(=O)/N=C2\C=C(NS(=O)(=O)c3ccccc3)C(=O)c3ccccc32)c1`, the AbsAC35 is 11.3 µM (active).

`O=C(Cc1nnc(NC(=O)c2ccccc2)s1)N/N=C\c1ccc(O)c(O)c1`: the AbsAC35 is 10.6 µM (active).

With `O=C1NC(=O)/C(=C\c2ccc(O)cc2O)S1`, the AbsAC35 was 18.9 µM (active).

For the compound `COc1cc(OC)c(OC)cc1CCC(C)NCCC(c1ccccc1)c1ccccc1` (stereo not given), the AbsAC35 was 11.1 µM (active).

As for `O=C(O)CCNc1ccc(NCCC(=O)O)c2c1C(=O)c1ccccc1C2=O`, the AbsAC35 was 11.8 µM (active).

In the case of `Cc1ccc(S(=O)(=O)/N=C2\C=C(Nc3cccc(C(=O)O)c3)C(=O)c3ccccc32)c(C)c1`, the AbsAC35 was 11.5 µM (active).

Consider `CC1COCC(C)N1C1=C(Cl)C(=O)c2ccccc2C1=O` (stereo not given), for which the AbsAC35 was 12.2 µM (active).

(Values after ChEMBL document CHEMBL1201862, “PubChem BioAssay data set” (2004).)
